In PubChem BioAssay AID588519 (ICCB-Longwood Screening Facility, Harvard Medical School, 2011) one finds % elongation and z-score data, which are given here for 40 compounds.

“And” between values parts separate entries of the source, which are not always exact repeats. Identical values can stand only once. Among all 150,000 compounds or so, about 1,000 (0.67%) were called active. Cut-off read from the data, not from the text of the source: active = % elongation below about 90%; inactive = the rest, inconclusive results apart. The full list was thinned out, with actives kept by preference.

The assay addresses Genome polyprotein (Poliovirus type 1 (strain Mahoney)) (UniProt P03300). The assay is described as follows: inhibitors of poliovirus polymerase RNA elongation – biochemical, fluorescence polarization, total intensity, primary screen (AID 588519). For z-score: compound at 16.7 µg/mL. Conditions: stronger effect = lower value; for % elongation: compound at 16.7 µg/mL; for z-score: measured here: FP z-score.
Setting [1] is: measured here: total intensity read-out.

Genome polyprotein (Poliovirus type 1 (strain Mahoney)), sequence (P03300 1749-2209 limits assumed): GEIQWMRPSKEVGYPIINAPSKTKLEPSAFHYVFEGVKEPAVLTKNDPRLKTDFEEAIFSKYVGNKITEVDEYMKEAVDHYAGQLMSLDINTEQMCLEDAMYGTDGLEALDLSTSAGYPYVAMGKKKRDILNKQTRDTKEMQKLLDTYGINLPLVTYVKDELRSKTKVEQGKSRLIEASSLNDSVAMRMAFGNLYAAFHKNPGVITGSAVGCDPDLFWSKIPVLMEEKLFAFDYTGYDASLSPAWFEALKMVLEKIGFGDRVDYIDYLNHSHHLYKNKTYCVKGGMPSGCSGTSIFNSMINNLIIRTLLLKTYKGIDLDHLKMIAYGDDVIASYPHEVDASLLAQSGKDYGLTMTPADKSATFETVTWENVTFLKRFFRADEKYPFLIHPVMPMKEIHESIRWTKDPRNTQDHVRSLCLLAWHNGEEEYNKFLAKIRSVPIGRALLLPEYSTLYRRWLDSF

For the compound `Cc1ccc(NC(=O)C2C3C=CC4(O3)C2C(=O)N(CCCN2CCOCC2)C4C(=O)NC2CCCC(C)C2C)cc1Cl` (stereo not given), the % elongation is 101% (inactive) and the z-score was found to be 0.1. The % elongation under setting [1] is 103%.
Consider `CC(C)OC(=O)Nc1ccccc1`, for which the % elongation is 106% (inactive) and the z-score was 0.8. For the same compound, the % elongation under setting [1] amounted to 110%.
With `CCc1cc(=O)oc2c(C)c3c(cc12)CN(Cc1ccccc1)CO3`, the % elongation is 100% (inactive) and the z-score worked out at -0.7. For the same compound, the % elongation under setting [1] was 104%.
For the compound `Cc1ccc(S(=O)(=O)c2no[n+]([O-])c2S(=O)(=O)c2ccc(C)cc2)cc1`, the % elongation was 79% (active) and the z-score was -2.2. Moreover, the % elongation under setting [1] turned out to be 69%.
On to `C/C(=N\c1ccccn1)C1=C(O)c2ccccc2C1=O`, for which the % elongation was 98% (inactive) and the z-score was -1. Further, the % elongation under setting [1] came to 97%.
For `CN=C(Cl)c1cccs1`, the % elongation is 99% (inactive) and the z-score was -0.6. For the same compound, the % elongation under setting [1] is 101%.
With `CCn1c(=O)c(=O)n(CC)c2cc(N3CCCCC3)c(NC(=O)c3cccc(F)c3)cc21`, the % elongation was 104% (inactive) and the z-score was -0.3. For the same compound, the % elongation under setting [1] amounted to 107%.
Turning to `CCN(C(=O)CN1CCCCC1)c1nc2ccc(C)cc2s1`, the % elongation is 102% (inactive) and the z-score amounted to -0.3. For the same compound, the % elongation under setting [1] was determined as 103%.
On to `S=C(c1ccc(-c2ccc(Cl)cc2)o1)N1CCN(c2ccccc2)CC1`, for which the % elongation is 63% (active) and the z-score is -4.2. Moreover, under setting [1], the % elongation amounted to 70%.
As to `CC(=O)Nc1c(C)ccc(NC(=O)C2C(C=C(C)C)C2(C)C)c1C` (stereo not given), the % elongation was 102% (inactive) and the z-score is -0.1. Also, the % elongation under setting [1] was 102%.
Consider `CC(C)c1n[nH]c(=S)n1N`, for which the % elongation is 62% (active) and the z-score was -2.9. For the same compound, the % elongation under setting [1] amounted to 68%.
In the case of `CCN(CC)C(=O)C1Sc2nnc(-c3ccccc3)n2NC1c1ccccc1` (stereo not given), the % elongation was 101% (inactive) and the z-score amounted to 0.1. Besides, the % elongation under setting [1] turned out to be 102%.
For the compound `N#Cc1ccc(COC(=O)Cc2noc3ccccc23)cc1`, the % elongation is 109% (inactive) and the z-score turned out to be 0.7. In addition, the % elongation under setting [1] turned out to be 104%.
Turning to `CCOC(=O)C1(C(=O)OCC)CCN(S(=O)(=O)c2ccc(C)cc2)c2ccccc2C1=O`, the % elongation is 107% (inactive) and the z-score was 0.2. For the same compound, under setting [1], the % elongation is 102%.
`COc1ccc(C/C(C#N)=C/N2CCN(c3ccccc3F)CC2)cc1`: the % elongation is 102% (inactive) and the z-score is 0.1. Under setting [1], the % elongation was found to be 107%.
Consider `CC[N+](C)(CC)CCC[n+]1c(-c2ccccc2)c2cc(N)ccc2c2ccc(N)cc21`, for which the % elongation is -41% (active) and -58% (active) and 65% (active); the z-score was -17 and -9.9 and -6.6. In addition, the % elongation under setting [1] is -18% and -15% and 39%.
For `N#CSc1ccc(N2CCCCC2)cc1`, the % elongation was 99% (inactive) and the z-score turned out to be -0.2. Besides, the % elongation under setting [1] was found to be 100%.
As to `O=C1c2ccccc2C(=O)N1CC1OCc2ccccc2CO1`, the % elongation was 103% (inactive) and the z-score was 0.3. Under setting [1], the % elongation amounted to 110%.
In the case of `CCSc1nnc(NC(=O)/C=C/c2ccc3c(c2)OCCO3)s1`, the % elongation was 85% (active) and the z-score was -3.6. In addition, the % elongation under setting [1] worked out at 91%.
The corresponding values for `Cc1ccc(-n2c(=O)c3cccnc3n2CC(=O)Nc2ccccc2C(F)(F)F)cc1C` are 110% (inactive), 0.2 and 105%.
For the compound `O=C(NCc1ccncc1)C1CCN(C(=O)c2cccc(Cl)c2)CC1`, the % elongation is 99% (inactive) and the z-score amounted to -0.2. Besides, under setting [1], the % elongation was found to be 102%.
As to `Cc1[nH]c(=O)[nH]c(=O)c1N`, the % elongation is 100% (inactive) and the z-score was -0.5. Further, the % elongation under setting [1] was 100%.
Regarding `Cc1sc2nc(COC(=O)C(NC(=O)c3ccco3)C(C)C)[nH]c(=O)c2c1C` (stereo not given), the % elongation was 94% (inactive) and the z-score is -1.2. Besides, the % elongation under setting [1] amounted to 219%.
Take `COc1ccc(S(=O)(=O)N2CCC(C(=O)N3CCCC3)CC2)cc1OC`: the % elongation is 99% (inactive) and the z-score is -0.6. Moreover, the % elongation under setting [1] came to 100%.
On to `CCCCCCn1nnc2sc(-c3ccccc3)cc2c1=O`, for which the % elongation is 121% (inactive) and the z-score is 2.3. The % elongation under setting [1] was found to be 118%.
The corresponding values for `CCCCN(C)C(=O)C1CCCN(c2nnc(C)c3c(C)n(-c4ccccc4)nc23)C1` (stereo not given) are 101% (inactive), -0.1 and 103%.
Consider `COc1ccccc1C(=O)COC(=O)COc1ccc(C#N)cc1`, for which the % elongation is 108% (inactive) and the z-score worked out at 0.7. Under setting [1], the % elongation is 108%.
As to `Clc1nc2ccccc2c(N2CCCCC2)c1CNC1CC1`, the % elongation is 104% (inactive) and the z-score is 0.8. Also, the % elongation under setting [1] amounted to 105%.
Consider `O=C(Nc1ccc(S(=O)(=O)C(F)F)cc1)c1cccnc1N1CCCC1`, for which the % elongation is 102% (inactive) and the z-score is -0.3. The % elongation under setting [1] is 104%.
`CCN(C(=O)CSc1nnc2scc(-c3cccc(OC)c3)n12)c1ccccc1`: the % elongation is 103% (inactive) and the z-score worked out at 0.2. The % elongation under setting [1] amounted to 100%.
`CCOc1ccc(-c2ccc(NS(=O)(=O)c3ccccc3)cc2)nn1`: the % elongation is 102% (inactive) and the z-score was 0.9. Also, the % elongation under setting [1] is 104%.
Turning to `CN(C)c1ccc(/C=C(\C#N)NC(=O)c2ccccc2)cc1`, the % elongation was 103% (inactive) and the z-score was 0. In addition, the % elongation under setting [1] stood at 108%.
For the compound `CCN(CC)CCNC(=O)c1cc2c(=O)oc3ccc(C)cc3c2s1`, the % elongation was 89% (active) and the z-score was -1.5. Further, under setting [1], the % elongation is 89%.
In the case of `Cc1ccc2[nH]c(=O)c(CNCCCN(C)C)cc2c1`, the % elongation was 100% (inactive) and the z-score is -0.2. Under setting [1], the % elongation is 102%.
Regarding `Cc1cc(NC(=O)c2ccccc2C)no1`, the % elongation was 103% (inactive) and the z-score was 0.4. The % elongation under setting [1] is 103%.
Turning to `O=C1Nc2ccccc2C1=Nc1cccc(C(F)(F)F)c1`, the % elongation was 88% (active) and the z-score is -1.2. For the same compound, under setting [1], the % elongation amounted to 90%.
For the compound `CCOC(=O)c1c(NC(=O)c2cc(-n3cnnc3)ccc2Cl)sc2c1CCCC2`, the % elongation is 99% (inactive) and the z-score amounted to -0.5. For the same compound, under setting [1], the % elongation came out at 100%.
With `O=C(Nc1sc2c(c1C(=O)NCCc1ccccc1)CCC2)c1ccco1`, the % elongation was 103% (inactive) and the z-score amounted to 0.4. Moreover, the % elongation under setting [1] was determined as 105%.
As to `COc1cccc(CN2CCc3nc(SCC(=O)Nc4ccccc4)[nH]c(=O)c3C2)c1`, the % elongation was 107% (inactive) and the z-score was -0.1. Also, the % elongation under setting [1] came to 111%.
The corresponding values for `CCOC(=O)C1(C(=O)OCC)C(c2ccccc2)CC(=O)CC1c1ccccc1` (stereo not given) are 99% (inactive), -0.3 and 96%.
